{
  "source": "PubChem BioAssay (NCATS)",
  "note": "Results filed as inconclusive are left out. Values without a mark were called inactive. Activity calls are given as the source filed them. Calls follow the shape of the dose curve; as a rule, active = well fitted inhibition curve with a large enough effect; inconclusive = small, poorly fitted or top-dose-only effect; inactive = flat fitted curve, though single readings scatter. % is scaled to controls: 0 for no effect and ±100 for the full control effect; potency is read from the fitted curve at half-maximal effect.",
  "data": [
    {"molecular_target": "Voltage-gated inwardly rectifying potassium channel KCNH2 (Homo sapiens) (UniProt Q12809)", "sequence (Q12809 whole entry, looked up)": "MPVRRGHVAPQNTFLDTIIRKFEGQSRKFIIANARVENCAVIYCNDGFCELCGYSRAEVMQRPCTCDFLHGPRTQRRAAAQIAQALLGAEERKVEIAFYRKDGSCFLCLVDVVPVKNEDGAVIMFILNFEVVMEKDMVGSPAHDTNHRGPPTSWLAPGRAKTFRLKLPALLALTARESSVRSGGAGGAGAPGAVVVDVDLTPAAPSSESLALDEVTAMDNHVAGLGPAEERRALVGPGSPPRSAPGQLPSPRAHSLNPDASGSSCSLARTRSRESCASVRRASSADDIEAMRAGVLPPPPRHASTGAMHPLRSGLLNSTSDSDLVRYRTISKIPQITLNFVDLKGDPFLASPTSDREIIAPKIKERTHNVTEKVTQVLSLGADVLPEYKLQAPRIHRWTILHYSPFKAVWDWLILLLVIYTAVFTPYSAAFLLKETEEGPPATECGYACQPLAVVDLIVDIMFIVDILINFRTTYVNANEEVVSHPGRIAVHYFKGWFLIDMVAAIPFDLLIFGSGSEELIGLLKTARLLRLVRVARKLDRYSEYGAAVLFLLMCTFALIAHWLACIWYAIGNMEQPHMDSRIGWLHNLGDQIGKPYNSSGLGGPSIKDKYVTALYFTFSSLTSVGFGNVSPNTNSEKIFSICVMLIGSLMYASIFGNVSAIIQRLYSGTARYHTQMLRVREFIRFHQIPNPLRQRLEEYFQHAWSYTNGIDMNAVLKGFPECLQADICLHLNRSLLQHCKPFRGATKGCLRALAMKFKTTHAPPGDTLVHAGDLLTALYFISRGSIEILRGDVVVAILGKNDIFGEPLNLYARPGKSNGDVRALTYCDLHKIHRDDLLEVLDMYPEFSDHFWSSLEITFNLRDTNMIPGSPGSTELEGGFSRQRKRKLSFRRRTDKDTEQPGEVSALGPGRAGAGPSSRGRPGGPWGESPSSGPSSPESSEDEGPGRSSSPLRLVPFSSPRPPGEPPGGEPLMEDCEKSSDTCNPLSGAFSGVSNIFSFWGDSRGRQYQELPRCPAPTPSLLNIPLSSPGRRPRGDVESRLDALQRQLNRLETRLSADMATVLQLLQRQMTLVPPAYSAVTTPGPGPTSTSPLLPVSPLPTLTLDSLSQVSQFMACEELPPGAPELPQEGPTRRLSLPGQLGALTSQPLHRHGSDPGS", "test": "qHTS Assay for Small Molecule Inhibitors of the Human hERG Channel Activity (AID 588834);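 also: lower thallium flux fluorescence means stronger hERG block; nearly all actives have a fitted effect of over 50% in size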; as to activity change, negative = inhibition: top concentration of the series differs between compounds", "settings": "U2OS BacMam hERG, FluxOR thallium flux fluorescence; series mostly up to 46.1 µM; activity change, negative = inhibition: at the top concentration", "procedure,_shortened": "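Step 1: BacMam hERG transduction of U2OS, 4 hrs RT. Step 2: overnight 37 °C, plate 2000 cells/well, 4 hr. Step 3: FluxOR load, compound 10 min, stimulate, read fluorescence.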", "values": [
      {"smiles": "COCC(=O)Nc1c(I)c(C(=O)NCC(O)CO)c(I)c(C(=O)N(C)CC(O)CO)c1I", "note": "(stereo unspecified)", "activity change, negative = inhibition": "1.56% [at 20.6 µM]"},
      {"smiles": "O=C(/C=C/c1ccc(O)c(O)c1)O[C@@H]1C[C@@](OC(=O)/C=C/c2ccc(O)c(O)c2)(C(=O)O)C[C@@H](O)[C@@H]1O", "activity change, negative = inhibition": "8.94%"},
      {"smiles": "CC1(C)S[C@@H]2[C@H](N=CN3CCCCCC3)C(=O)N2[C@H]1C(=O)O", "activity change, negative = inhibition": "-1.49%"},
      {"smiles": "CN1C(=O)CC(c2ccccc2)C1=O", "note": "(stereo unspecified)", "activity change, negative = inhibition": "10.2%"},
      {"smiles": "NS(=O)(=O)c1cc(C2(O)NC(=O)c3ccccc32)ccc1Cl", "note": "(stereo unspecified)", "activity change, negative = inhibition": "-24.1% [at 20.6 µM]"},
      {"smiles": "C[n+]1ccccc1/C=N/O", "activity change, negative = inhibition": "9.74% [at 20.6 µM]"},
      {"smiles": "C[C@]1(Cn2ccnn2)[C@H](C(=O)O)N2C(=O)C[C@H]2S1(=O)=O", "activity change, negative = inhibition": "4.22%"},
      {"smiles": "CCN[C@H]1CN(CCCOC)S(=O)(=O)c2sc(S(N)(=O)=O)cc21", "activity change, negative = inhibition": "-1.5% [at 20.6 µM]"},
      {"smiles": "CO[C@@]1(NC(=O)C(C(=O)O)c2ccc(O)cc2)C(=O)N2C(C(=O)O)=C(CSc3nnnn3C)CO[C@@H]21", "note": "(stereo partly specified)", "activity change, negative = inhibition": "9.9% [at 20.6 µM]"},
      {"smiles": "C[N+]1(C)CCCC(OC(=O)C(O)(c2ccccc2)c2ccccc2)C1", "note": "(stereo unspecified)", "activity change, negative = inhibition": "-0.0631% [at 20.6 µM]"},
      {"smiles": "CC[C@]12CCCN3CCc4c(n(c5ccccc45)[C@@](O)(C(=O)OC)C1)[C@@H]32", "Potency": "0.398 µM (active)"},
      {"smiles": "CN[C@@H]1[C@H](O)[C@H](NC)[C@H]2O[C@@]3(O)C(=O)C[C@@H](C)O[C@H]3O[C@@H]2[C@H]1O", "activity change, negative = inhibition": "-1.03% [at 20.6 µM]"},
      {"smiles": "CC(=O)N[C@H]1[C@H]([C@H](O)[C@H](O)CO)OC(C(=O)O)=C[C@@H]1N=C(N)N", "activity change, negative = inhibition": "-35.7%"},
      {"smiles": "CC(=O)N1C[C@H](O)C[C@H]1C(=O)O", "activity change, negative = inhibition": "5.18%"},
      {"smiles": "C[N+](C)(C)CC(O)CC(=O)[O-]", "note": "(stereo unspecified)", "activity change, negative = inhibition": "-9.38%"},
      {"smiles": "CC(=O)OCC(=O)[C@@]1(O)CC[C@H]2[C@@H]3CCC4=CC(=O)C=C[C@]4(C)[C@@]3(F)[C@@H](O)C[C@@]21C", "activity change, negative = inhibition": "8.62% [at 20.6 µM]"},
      {"smiles": "OCCN1C[C@H](O)[C@@H](O)[C@H](O)[C@H]1CO", "activity change, negative = inhibition": "-0.605%"},
      {"smiles": "CCOc1ccccc1O[C@H](c1ccccc1)[C@H]1CNCCO1", "activity change, negative = inhibition": "-27.6%"},
      {"smiles": "C/C=C/C(=O)N(CC)c1ccccc1C", "activity change, negative = inhibition": "4.46% [at 20.6 µM]"},
      {"smiles": "CCOC(=O)[C@H](CCc1ccccc1)N[C@@H](C)C(=O)N1Cc2cc(OC)c(OC)cc2C[C@H]1C(=O)O", "activity change, negative = inhibition": "3.43%"},
      {"smiles": "COc1ccc(-c2cc(=O)c3c(O)cc(O[C@@H]4O[C@H](CO[C@@H]5O[C@@H](C)[C@H](O)[C@@H](O)[C@H]5O)[C@@H](O)[C@H](O)[C@H]4O)cc3o2)cc1O", "activity change, negative = inhibition": "-14.7%"},
      {"smiles": "CC(=O)N(CC(O)CN(C(C)=O)c1c(I)c(C(=O)NCC(O)CO)c(I)c(C(=O)NCC(O)CO)c1I)c1c(I)c(C(=O)NCC(O)CO)c(I)c(C(=O)NCC(O)CO)c1I", "note": "(stereo unspecified)", "activity change, negative = inhibition": "-14.1% [at 20.6 µM]"},
      {"smiles": "CC(C)=CCC[C@@](C)(O)[C@H]1CC=C(C)CC1", "activity change, negative = inhibition": "-10.1%"},
      {"smiles": "CC(=O)[C@@]1(O)CC[C@H]2[C@@H]3C[C@H](C)C4=CC(=O)C=C[C@]4(C)[C@@]3(F)[C@@H](O)C[C@@]21C", "activity change, negative = inhibition": "-1.69% [at 20.6 µM]"},
      {"smiles": "CC1(c2ccccc2)OC(C(=O)O)=CC1=O", "note": "(stereo unspecified)", "activity change, negative = inhibition": "25.9%"},
      {"smiles": "CN1CC(=O)NC1=N", "activity change, negative = inhibition": "10.6%"},
      {"smiles": "CC1(C)S[C@@H]2[C@H](NC(=O)C(C(=O)O)c3ccccc3)C(=O)N2[C@H]1C(=O)O", "note": "(stereo partly specified)", "activity change, negative = inhibition": "-1.2%"},
      {"smiles": "O=c1[nH]c(=O)n([C@H]2C[C@H](O)[C@@H](CO)O2)cc1I", "activity change, negative = inhibition": "-1.35% [at 20.6 µM]"},
      {"smiles": "O=C(O)/C=C/c1ccc(Cn2ccnc2)cc1", "activity change, negative = inhibition": "7.74% [at 20.6 µM]"},
      {"smiles": "Cc1ccc2c(c1)c1c3n2CCNC3CCC1", "note": "(stereo unspecified)", "activity change, negative = inhibition": "-19.8%"},
      {"smiles": "COC(=O)N/N=C/c1c[n+]([O-])c2ccccc2[n+]1[O-]", "activity change, negative = inhibition": "2.23%"},
      {"smiles": "NC(=O)N[C@@H](CCC(=O)O)C(=O)O", "activity change, negative = inhibition": "1.15%"},
      {"smiles": "CC[C@H](C)[C@H](N)C(=O)O", "activity change, negative = inhibition": "-3.41%"},
      {"smiles": "CCOC(=O)OC(C)OC(=O)[C@@H]1N2C(=O)[C@@H](NC(=O)[C@H](N)c3ccccc3)[C@H]2SC1(C)C", "note": "(stereo partly specified)", "activity change, negative = inhibition": "12% [at 20.6 µM]"},
      {"smiles": "NC(=O)NC1NC(=O)NC1=O", "note": "(stereo unspecified)", "activity change, negative = inhibition": "-29.5% [at 20.6 µM]"},
      {"smiles": "CC1(C)[C@@H](OC(=O)CCC(=O)O)CC[C@]2(C)[C@H]3C(=O)C=C4[C@@H]5C[C@@](C)(C(=O)O)CC[C@]5(C)CC[C@@]4(C)[C@]3(C)CC[C@@H]12", "activity change, negative = inhibition": "-14.5% [at 20.6 µM]"}
    ]}
  ]
}
